# Reference: PubChem BioAssay
# Calls of active or inactive are those of the source.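 Rule for the calls, unless noted: active = inhibition at or above 50% at 10 µM; inactive = inhibition below 50%.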
# Columns and labels:
# [1] = inhibitors of TNFa-induced NFkB p65 translocation, primary screen, imaging, HUVEC, MLSMR starter and 10KST1 sets (AID 438;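 active = inhibition above 20% together with a positive visual image hit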;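 note: compound added about 3h40 before a 20 min TNFalpha stimulation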;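 for inhibition: signal is the nuclear over cytoplasmic p65 intensity ratio per well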); details: HUVEC TNFa-induced p65 nuclear translocation; cell count: measured here: nuclei count (cytotoxicity indicator), at 2.08 µM; inhibition: at 2 µM, stronger effect = higher value, 0% TNFa-plus-vehicle, 100% no-TNFa wells
# [2] = reduction of polyQ htt aggregates in cells – imaging, exon1htt(103Q)mCFP cells, high-content imaging, primary screen (AID 483;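 active = visual image review flags a hit and inhibition of aggregation exceeds 20%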;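 note: compound exposure lasted 3 days before fixation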;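 for nuclei count: percent of the per-plate median nuclei count of sample wells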); details: exon1htt(103Q)mCFP cell line, aggregate imaging, at 2 µM; inhibition of aggregation: stronger effect = higher value; nuclei count: measured here: cell count, toxicity
# [3] = endothelial E-selectin expression blockers – imaging, HUVEC, immunofluorescence, MLSMR starter and 10KST1 sets, primary screen (AID 487;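 active = visually confirmed hit in the image check and inhibition above 20%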;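 for inhibition: signal is fraction of cell area covered by stained E-selectin grains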;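 for nuclei count: 100% = median nuclei count of all wells on the same plate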); details: HUVEC TNFalpha-induced E-selectin immunofluorescence imaging, at 2 µM; inhibition: stronger effect = higher value; nuclei count: measured here: cell number, toxicity
# [4] = target: Voltage-gated potassium channel subunit beta-2 (Rattus norvegicus) (UniProt P62483); experiment: inhibitors of rat Kvbeta2 reductase activity – biochemical, NADPH fluorescence, primary screen (AID 622;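 active = fluorescence slope higher than the sample average by over 3 SD, cut at about -0.22 in these data, passing the limit was not always enough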;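 note: slope of raw intensity against log time taken from 70 to 1610 s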); details: recombinant KvBeta, 4-cyanobenzaldehyde reduction, at 10 µM, stronger effect = higher value
# [5] = target: Voltage-gated potassium channel subunit beta-2 (Rattus norvegicus) (UniProt P62483); experiment: enhancers of rat Kvbeta2 NADPH turnover – biochemical, NADPH fluorescence, primary screen (AID 623;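 active = NADPH fluorescence slope more negative than the mean of all samples by about 3 SD, 99.7% confidence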;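 note: fluorescence intensity change per second fitted from 20 to 320 s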); details: Recombinant KvBeta, NADPH fluorescence decrease slope, 10 min; at 10 µM; stronger effect = lower value
# [6] = target: Alpha-2C adrenergic receptor (Homo sapiens) (UniProt P18825); experiment: compounds altering alpha2C-coupled GIRK flux – cell-based, HEK293 alpha2C/GIRK1/2, thallium flux, primary screen (AID 624;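 active = fluorescence slope after compound addition differing from the mean of all screened samples at 99.7% confidence, in either direction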;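 note: slope of fluorescence ratio to pre-addition baseline per second over 15 to 24 s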); details: thallium flux BTC fluorescence, at 10 µM, actives lie on both sides
# [7] = blockers of RIG-like receptor reporter activation – cell-based, Sendai virus stimulus, luciferase, 10K MLSCN set, TLR/RLR signaling modifier project, primary screen (AID 602276); details: HEK293 RL24 IRF3 luciferase reporter, at 10 µM, stronger effect = higher value;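 note: firefly luciferase from ISG56 promoter only with Renilla not read in this screen; 0% = Sendai virus plus DMSO and 100% = medium plus DMSO without virus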
# [8] = TLR3 IRF3 reporter activation blockers – cell-based, poly I:C stimulus, luciferase, 10K MLSCN set, primary screen (AID 602277;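 active = inhibition of the reporter signal at or above 50%; inactive = inhibition below 50%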); details: HEK293-TLR3 RL24 IRF3 luciferase reporter, at 10 µM, stronger effect = higher value
# Sequence of Alpha-2C adrenergic receptor (Homo sapiens) (P18825 whole entry, looked up): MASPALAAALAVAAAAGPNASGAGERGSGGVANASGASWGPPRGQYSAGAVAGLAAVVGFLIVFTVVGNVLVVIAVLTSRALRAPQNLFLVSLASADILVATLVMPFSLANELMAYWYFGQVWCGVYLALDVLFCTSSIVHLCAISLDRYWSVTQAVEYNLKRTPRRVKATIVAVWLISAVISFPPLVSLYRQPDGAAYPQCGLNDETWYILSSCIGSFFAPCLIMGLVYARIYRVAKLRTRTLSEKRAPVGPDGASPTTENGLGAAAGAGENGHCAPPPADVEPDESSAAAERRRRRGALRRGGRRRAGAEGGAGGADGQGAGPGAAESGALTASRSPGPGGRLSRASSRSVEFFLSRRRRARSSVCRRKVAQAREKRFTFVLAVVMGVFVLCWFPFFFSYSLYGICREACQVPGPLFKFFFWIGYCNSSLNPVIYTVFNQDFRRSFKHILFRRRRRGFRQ
# Sequence of Voltage-gated potassium channel subunit beta-2 (Rattus norvegicus) (P62483 whole entry, looked up): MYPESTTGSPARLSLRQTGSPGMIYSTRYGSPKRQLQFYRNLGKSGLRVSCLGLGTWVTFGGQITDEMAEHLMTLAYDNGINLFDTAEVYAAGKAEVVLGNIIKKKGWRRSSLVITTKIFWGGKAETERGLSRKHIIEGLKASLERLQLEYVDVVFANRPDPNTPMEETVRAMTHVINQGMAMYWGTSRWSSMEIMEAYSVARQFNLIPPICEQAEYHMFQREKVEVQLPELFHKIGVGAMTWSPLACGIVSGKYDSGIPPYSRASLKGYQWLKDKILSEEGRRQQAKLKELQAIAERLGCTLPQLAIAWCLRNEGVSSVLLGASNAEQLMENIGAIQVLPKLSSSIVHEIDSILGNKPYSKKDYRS
SMILES,cell count [1],inhibition [1],inhibition of aggregation [2],nuclei count [2],inhibition [3],nuclei count [3],fluorescence slope [4],NADPH fluorescence slope [5],slope [6],inhibition [7],inhibition [8]
CCOC(=O)C1CCCN(C(=O)c2sc3nc(-c4ccccc4)cn3c2C)C1 (stereo not drawn),631,13.2% (inactive),5.7% (inactive),103%,67.6% (active),76.5%,-0.544 (inactive),1.7e-05 (inactive),0.00524 (inactive),-20.7% (inactive),-120% (inactive)
O=C(CSc1nc2ncccc2[nH]1)Nc1ccc2c(c1)OCCO2,507,1.7% (inactive),10.1% (inactive),87.8%,-113% (inactive),177%,-0.509 (inactive),2.9e-05 (inactive),0.00643 (inactive),-4.29% (inactive),-22.7% (inactive)
COc1ccc(NC(=O)COc2ccccc2)c(OC)c1,404,8.8% (inactive),-15.2% (inactive),106%,1.1% (inactive),108%,-0.418 (inactive),-4.6e-05 (inactive),0.00449 (inactive),-32.8% (inactive),-89.1% (inactive)
Cc1cc(N2CCC3(CC2)OCCO3)n2nc(C)c(-c3ccc(Cl)cc3)c2n1,495,-19.7% (inactive),-48.2% (inactive),61.2%,-11.4% (inactive),94.7%,-0.544 (inactive),7.5e-07 (inactive),0.00741 (inactive),12.3% (inactive),12.1% (inactive)
CC(=O)OC1c2ccccc2C(=O)N1c1ccccc1C (stereo not drawn),590,9% (inactive),-20.1% (inactive),85.9%,-51.8% (inactive),115%,-0.586 (inactive),-1.7e-05 (inactive),0.00543 (inactive),10.3% (inactive),22.9% (inactive)
COc1cccc(-c2nnc(NC(C)=O)o2)c1,694,0.3% (inactive),-16.5% (inactive),99.5%,-24.3% (inactive),118%,-0.407 (inactive),-6.1e-05 (inactive),0.00477 (inactive),-11% (inactive),6.47% (inactive)
COc1ccc(C)cc1NC(=O)C1CCN(S(=O)(=O)c2cccc3cccnc23)CC1,539,-6.5% (inactive),13.2% (inactive),76.6%,-6.8% (inactive),106%,-0.535 (inactive),-4.1e-05 (inactive),0.00559 (inactive),14.3% (inactive),30.4% (inactive)
CCOc1ccc(N(CC(=O)OC)S(=O)(=O)c2ccc(OC)c(OC)c2)cc1,444,6.3% (inactive),-1.6% (inactive),104%,9.4% (inactive),101%,-0.455 (inactive),6.6e-05 (inactive),0.00363 (inactive),-8.61% (inactive),15.5% (inactive)
CC(NS(=O)(=O)c1ccccc1)C(c1cccs1)N1CCN(C)CC1 (stereo not drawn),445,-6.7% (inactive),-18.1% (inactive),111%,-262% (inactive),137%,-0.321 (inactive),-9.7e-06 (inactive),0.00347 (inactive),20.5% (inactive),36.2% (inactive)
O=S(=O)(NCC1CCCO1)c1cc(Cl)ccc1Br (stereo not drawn),426,-0.2% (inactive),7.4% (inactive),108%,-4.9% (inactive),117%,-0.506 (inactive),7.7e-05 (inactive),0.00336 (inactive),-13.6% (inactive),-30.7% (inactive)
CCOC(=O)CNC(=O)CSc1ncnc2c1cnn2Cc1ccccc1,597,12.6% (inactive),-12.1% (inactive),103%,-157% (inactive),134%,-0.374 (inactive),-0.000157 (inactive),0.0067 (inactive),2.57% (inactive),24.8% (inactive)
CCc1ccc(NC(=O)C2CC(=O)N(C(C)C)C2)cc1 (stereo not drawn),346,-6.8% (inactive),23.8% (inactive),92.5%,-6.6% (inactive),75.6%,-0.62 (inactive),2.5e-05 (inactive),0.00536 (inactive),7.09% (inactive),0.245% (inactive)
Cc1ccccc1N(C)S(=O)(=O)c1ccc2[nH]cc(C(=O)NCC3CCCO3)c(=O)c2c1 (stereo not drawn),523,-20.4% (inactive),17.8% (inactive),55%,-52.3% (inactive),104%,-0.404 (inactive),-4.2e-05 (inactive),0.00343 (inactive),-1.58% (inactive),14.4% (inactive)
OC(CN1CCN(c2ccccn2)CC1)Cn1c2ccccc2c2ccccc21 (stereo not drawn),386,5.1% (inactive),7.2% (inactive),104%,-14.4% (inactive),107%,-0.472 (inactive),5.1e-05 (inactive),0.00493 (inactive),1.54% (inactive),21.8% (inactive)
Cc1c(C(=O)O)c(-c2ccccc2)nn1-c1ccccc1,119,12.1% (inactive),3.2% (inactive),85.6%,-11.7% (inactive),127%,-0.39 (inactive),-0.000126 (inactive),0.00692 (inactive),15% (inactive),-3.71% (inactive)
COc1ccc(N2CCN(Cc3nc4c(c(=O)n(C)c(=O)n4C)n3Cc3ccccc3C)CC2)cc1,719,-14% (inactive),5.8% (inactive),100%,-7.8% (inactive),129%,-0.428 (inactive),-2.3e-05 (inactive),0.00487 (inactive),14.4% (inactive),39.9% (inactive)
COC(=O)Cn1c(CN2CCN(c3ccccc3F)CC2)nc2c1c(=O)n(C)c(=O)n2C,633,-1.4% (inactive),-18.2% (inactive),90.2%,7.8% (inactive),87.6%,-0.555 (inactive),-3.8e-05 (inactive),0.0082 (inactive),7.96% (inactive),19.6% (inactive)
O=C1CCCc2c1cc(C(=O)NCCCN1CCOCC1)c(=O)n2-c1ccc(Cl)cc1,568,2.5% (inactive),0.1% (inactive),99.5%,-2.6% (inactive),122%,-0.546 (inactive),-4e-05 (inactive),0.00614 (inactive),10.7% (inactive),45.8% (inactive)
Cc1nc2c(C(=O)O)cnn2c(C)c1Cc1ccccc1F,606,-12.2% (inactive),11.2% (inactive),77.3%,-44.9% (inactive),105%,-0.406 (inactive),4.6e-06 (inactive),0.00393 (inactive),-2.88% (inactive),-3.96% (inactive)
CC(C)c1ccc(S(=O)(=O)N2CCN(CCC(=O)Nc3ccc(N(C)C)cc3)CC2)cc1,412,-1.6% (inactive),20% (inactive),91.6%,-15.3% (inactive),89.3%,-0.397 (inactive),-2.3e-05 (inactive),0.00369 (inactive),9.08% (inactive),20% (inactive)
C[C@@H]1C[C@H](O)c2cc(Cl)ccc2N1,404,-7.2% (inactive),17.5% (inactive),97.5%,-39.2% (inactive),114%,-0.594 (inactive),-1.8e-05 (inactive),0.0061 (inactive),11% (inactive),27.1% (inactive)
CCn1c(C)c(CCC(=O)O)c(=O)n2nc(-c3ccccc3OC)cc12,400,7.4% (inactive),0% (inactive),103%,-121% (inactive),108%,-0.548 (inactive),-1.2e-05 (inactive),0.00427 (inactive),-9.14% (inactive),2.68% (inactive)
O=C(Oc1cccc2cccnc12)c1cccc(-n2cnnn2)c1,461,2.7% (inactive),-8.5% (inactive),105%,-16.1% (inactive),93.4%,-0.494 (inactive),-3.7e-05 (inactive),0.00392 (inactive),15% (inactive),24.5% (inactive)
COc1ccccc1C(=O)OCn1nnc2ccccc2c1=O,714,-21.1% (inactive),6.6% (inactive),103%,-15.2% (inactive),106%,-0.421 (inactive),-4e-05 (inactive),0.00465 (inactive),12.3% (inactive),22.5% (inactive)
COc1ccc(Cl)cc1S(=O)(=O)n1cnc2ccccc21,725,-4.8% (inactive),-5.8% (inactive),92.3%,-42.3% (inactive),104%,-0.403 (inactive),9.7e-06 (inactive),0.00504 (inactive),19.3% (inactive),31.3% (inactive)
CCCCOC(=O)CN1C(=O)c2ccc(C(=O)OCCCC)cc2C1=O,619,-4.1% (inactive),-4.5% (inactive),36.7%,-48.1% (inactive),88.2%,-0.486 (inactive),-2.2e-05 (inactive),0.00602 (inactive),-2.49% (inactive),26% (inactive)
C=CCn1c(-c2cccs2)nc2nc3ccccc3nc21,546,-5.4% (inactive),-7.5% (inactive),90.1%,-77.5% (inactive),141%,-0.602 (inactive),4.4e-06 (inactive),0.0057 (inactive),-3.42% (inactive),2.94% (inactive)
CCOc1ccc(NC(=O)CSc2nc3cccnc3n2CC)cc1,579,-15.8% (inactive),-26.9% (inactive),92.3%,-54.8% (inactive),102%,-0.487 (inactive),-2.4e-05 (inactive),0.00547 (inactive),12.5% (inactive),25.8% (inactive)
